# Screening data from PubChem BioAssay.
# This is a sample that favours compounds with a hit; in the whole collection about 2.1% have one here.
# Abeta yeast res = A-beta toxicity reversal in yeast. AID 1347071. Potency, µM (titrated, usually from 46.1 µM), usual class: activators. 0.063% of 410,000 active. yeast expressing A-beta42, growth rescue, OD600, 48 h; response scale: 0% DMSO, 100% iron-clioquinol control; also: nearly all actives have a fitted effect of over 55% in size
#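 Yeast growth medium received pinned compounds, then yeast cells expressing toxic A-beta were added; plates incubated at 30 C for 48 hr. Growth read as absorbance at 600 nm, normalized to DMSO and equimolar FeCl3 plus clioquinol controls.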
# aSyn rescue = inhibitors of alpha-synuclein toxicity in yeast; Yeast expressing alpha-synuclein, growth rescue, BacTiter-Glo, 24 h; 0.14% of 370,000 active; Potency, µM (doses to about 46.1 µM), inactives show at the highest dose growth rescue (activation), most hits filed as activators; AID 652106; also: % of control where 0% means no effect; nearly all actives have a fitted effect of over 65% in size
#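 Rescue of yeast growth: cells expressing toxic alpha-synuclein, induced in galactose at OD600 0.02, incubated with compound 24 h at 30 C. ATP luminescence quantified growth; inhibitors of toxicity appear as activators.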
# FUS yeast rescue = FUS proteinopathy suppression in yeast; S. cerevisiae FUS-expressing, growth rescue, OD600, 24 h; Potency, µM (series often up to 76.6 µM), actives largely listed as activators; 0.24% of 390,000 active; AID 1347120;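 also: plate controls were DMSO vehicle for no effect and reference control for full effect; nearly all actives have a fitted effect of over 55% in size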
#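 Read-out: OD at 600 nm after 24hr at 30C, reporting rescue of FUS-induced yeast toxicity. Cells at OD 0.005 in galactose (2%) minimal medium; compounds tested in a dilution series; CP55940 titration from 92uM final as control.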
# TDP-43 yeast inh = inhibitors of TDP-43 toxicity in yeast; TDP-43 expressing yeast growth rescue, BacTiter-Glo, 24 h; Potency, µM (doses to about 46.1 µM), inactives show at the highest dose growth rescue (activation), hits mostly activators; 1.8% of 410,000 active; also: % of control where 0% means no effect; nearly all actives have a fitted effect of over 50% in size
#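 In this qHTS, compounds that restore growth of yeast expressing TDP-43 appear as activators. Cells (OD600=0.02, galactose medium, raffinose-pregrown) are incubated with compound 24 hr at 30 deg C and growth is quantified by BacTiter-Glo.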
# Active calls of the source: *; i = inactive; ? = inconclusive; nt = no result shown; [ ] = remark or other dose. Calls follow the shape of the dose curve; as a rule, active = well fitted curve in the direction sought with a large enough effect; inconclusive = small, poorly fitted or top-dose-only effect, or another doubt; inactive = no such curve, though single readings can be large; an effect the other way counts as inactive or inconclusive. Potency is read from the fitted curve at half-maximal effect.
SMILES,Abeta yeast res,aSyn rescue,FUS yeast rescue,TDP-43 yeast inh
CCOc1ccc(NC(=O)CC2C(=O)N(c3ccc(OC)cc3)C(=O)N2C2CCCCC2)cc1 (stereo unspecified),i,nt,39.8µM*,-11.9%
CCOC(=O)c1ccc(NC2c3ccccc3C(=O)N2c2ccc(C)cn2)cc1 (stereo unspecified),i,3.98µM*,i,0.0%
Cn1ccc2c(-c3ccc(C(C)(C)C)cc3)cc3c(c21)C1CCC3O1 (stereo unspecified),i,14.9%,i,15.3%
Cc1ccc(-n2c(SCC(=O)Nc3ccc4c(c3)OCCO4)nnc2-c2cnccn2)cc1,nt,nt,i,nt
O=C(Cc1ccc2c(c1)OCO2)N1CCC(n2nc(-c3ccccc3)oc2=O)CC1,nt,nt,i,nt
CC(C)c1ccc2nc(NC(=O)C3CC3)sc2c1,i,-14.9%,i,22.4µM*
CCN(CCC(=O)O)c1ccc(/C=C/c2ccnc3ccccc23)cc1,nt,-28.9%,nt,nt
COc1ccc(-c2nc(C)c(CCNC(=O)c3cc(OC)c(OC)c(OC)c3)s2)cc1OC,i,3.1%,i,5.2%
Cn1ccc2c(-c3ccc(CO)cc3)cc3c(c21)C1CCC3C1 (stereo unspecified),i,13.7%,?,35.5µM*
COc1cc(C(O)c2nc(-c3ccc4ccccc4c3)cs2)ccc1F (stereo unspecified),i,3.4%,i,?
CC(C)(C)Sc1ccc(/C=N/O)cc1[N+](=O)[O-],i,8.6%,i,15.8µM*
O=C(COC(=O)/C=C/c1ccc(C(F)(F)F)cc1)NCC1CCCO1 (stereo unspecified),i,6.9%,i,25.1µM*
COCCNC(=O)c1cnn2c(C(F)F)cc(-c3ccc(C)cc3)nc12,i,0.4%,i,0.0%
Cc1cccc(-c2noc(CCCC(=O)Nc3cccnc3)n2)c1,i,0.1%,nt,0.0%
CC(=O)Nc1ccc(-c2ccnc3c2CC(C(=O)Nc2cccc(Oc4ccccc4)c2)O3)cc1 (stereo unspecified),i,13.4%,11.2µM*,?
CC(C)C1C(=O)N(Cc2cn(Cc3ccco3)nn2)CCS(=O)(=O)N1Cc1ccc(-c2ccc(Cl)c(Cl)c2)cc1 (stereo unspecified),i,14.7%,?,27.7%
O=C(NCCSc1ccc(Cl)cc1)c1ccco1,i,-2.6%,i,7.08µM*
COc1ccc(-c2nc(C)c(CCNC(=O)c3cccs3)s2)cc1,i,-5.6%,i,14.1µM*
COC(=O)C1CN(Cc2cn(Cc3ccc(OC)cc3)nn2)CCS(=O)(=O)N1Cc1ccccc1 (stereo unspecified),nt,nt,i,nt
CCC(C)[C@@H](C(=O)OC)N(Cc1cn(Cc2ccccc2)nn1)S(=O)(=O)c1ccccc1Br (stereo partly specified),nt,nt,i,nt
COC1=C(Br)C(=O)c2ncccc2C1=O,i,15.8µM*,nt,27.9%
O=C(Nc1cccnc1)C1Cc2c(-c3ccccc3Oc3ccccc3)ccnc2O1 (stereo unspecified),i,5.9%,i,28.2µM*
O=[N+]([O-])c1ccc(C=NN2CCOCC2)s1,i,1.7%,i,11.2µM*
Cc1ccc(C)c(N2CCN(C(=O)c3ccc(N4CCCC4=O)cc3)CC2)c1,i,2.4%,i,20µM*
Cc1ccc(CNC(=O)CO/N=C/c2ccc3c(c2)OCO3)cc1,i,6.1%,i,20µM*
SMILES,Abeta yeast res,aSyn rescue,FUS yeast rescue,TDP-43 yeast inh
O=C(Nc1cccc(C(F)(F)F)c1)C1Cc2c(-c3ccco3)ccnc2O1 (stereo unspecified),i,1.9%,i,14.5%
CC(C)(C)c1ccc2c(c1)OC(C(=O)N/N=C\c1ccccn1)CO2 (stereo unspecified),?,14.1µM*,nt,?
CCOC(=O)c1c(C)[nH]c(C(=O)OC(C(=O)N(C)C)c2ccccc2)c1C (stereo unspecified),nt,-1.2%,nt,nt
Cc1ccc(C2CCC3(CCC(=O)N3CCOC(=O)Nc3ccc(F)cc3)CC2)cc1 (stereo unspecified),nt,nt,i,nt
CC(C)(C)OC(=O)NCCCCCc1nnc(SCc2cccc(F)c2)o1,i,3.1%,i,25.1µM*
CNC(=O)c1c(NC(=O)/C=C/c2ccccc2)sc2c1CCC2,i,-29.9%,i,17.8µM*
O=C1c2ccccc2C(=O)N1CCSc1n[nH]c(=S)s1,i,10.5%,nt,20µM*
COc1ccc(S[C@]2(C(=O)N(C)C)CC(=O)N(c3ccccc3)[C@@H]2c2ccc(OC)cc2)cc1,nt,nt,i,nt
CCCN(CCC)c1nn2c(=O)c(C(=O)NCc3cccc(OC)c3)cnc2s1,i,nt,i,29.0%
Cc1cccc(N2C(S)=C(C#N)C(=O)NC23CCCCC3)c1,i,8.1%,nt,-24.6%
Cc1ccc(NC(=O)CN(C)C(=O)c2cccnc2Nc2cccc(C(F)(F)F)c2)cc1,i,-55.3%,i,20µM*
COc1ccc(C(C(=O)NC2CCCC2)n2c(CSCCOc3ccccc3)nc3ccccc32)cc1 (stereo unspecified),i,-2.8%,17.8µM*,5.0%
Cc1cccc(NC(c2ccc(O)cc2)c2ccc3ccc(C)nc3c2O)n1 (stereo unspecified),i,-3.9%,15.8µM*,-22.3%
Cc1cc(C)c(S(=O)(=O)c2ccccc2)c(N(C)C)n1,i,0.5%,i,13.3%
CCCNC(=O)C1=C(C)C(=O)OC12CCC(C)CC2 (stereo unspecified),i,-2.4%,i,15.9%
CCOC(=O)C1CCN(S(=O)(=O)c2cc(-c3onc(C)c3C)ccc2OC)CC1,i,nt,?,25.1µM*
CCCCCN1CCCCC(NC(=O)c2ccc(C)cc2)C1=O (stereo unspecified),nt,nt,i,nt
Cc1ccc(S(=O)(=O)C(CNC(=O)c2ccc(C(F)(F)F)cc2)c2ccco2)cc1 (stereo unspecified),i,nt,?,-21.8%
O=C(CSc1ccc2c(c1)OCCO2)Nc1ncc(Cl)cc1Cl,i,3.8%,i,?
CCOc1ccccc1NC(=O)C(OC(=O)c1cnc(C)cn1)c1ccccc1 (stereo unspecified),?,11.7%,i,17.8µM*
Cc1ccc(CCNC(=O)c2oc(=O)c3ccccc3c2-c2ccc(C)cc2)cc1,i,nt,?,?
COc1ccc(NC(=O)NCc2cccn2C)c(OC)c1,i,-2.2%,28.2µM*,-3.3%
c1ccc(-c2cc(-c3nc4ccccc4[nH]3)c3ccccc3n2)cc1,i,-0.9%,i,15.8µM*
CN(C)[C@@H]1CCN(c2cccc3c2S(=O)(=O)N2CC[C@@H](C2)O3)C1,nt,nt,i,nt
O=S(=O)(CCSc1nc2ccccc2o1)c1nc2ccccc2s1,i,-18.2%,i,11.2µM*
SMILES,Abeta yeast res,aSyn rescue,FUS yeast rescue,TDP-43 yeast inh
CS(=O)(=O)c1ccc(-c2cccc(NC(=O)COc3ccc(Cl)cc3)c2)nn1,i,-12.0%,i,-11.9%
Cc1cccc2sc(NC(=O)CN(C)S(=O)(=O)c3cccs3)nc12,i,21.6%,i,15.8µM*
CCN(CC)C(=O)C1CCCN(c2ncnc3c2cnn3-c2ccc(Cl)cc2)C1 (stereo unspecified),i,2.7%,?,20µM*
CCCN1C(=O)c2ccccc2NC1c1ccc(OC)c(COc2ccc([N+](=O)[O-])c(C)c2)c1 (stereo unspecified),nt,7.4%,nt,nt
CCCOc1ccc(N/C=C/C(=O)c2ccc(OC)c(OC)c2)cc1,i,16.0%,i,6.4%
CCCn1nc(C(=O)N2CCN(S(=O)(=O)c3ccc(C)c(C)c3)CC2)c2ccccc2c1=O,i,-40.3%,?,35.5µM*
